# Test results from PubChem BioAssay (NCI).
# This is part of a sample that, as a whole, favours compounds with a hit. Of some 79,000 tested, about 15% had one in any assay. Values without a mark were called inactive. Calls of active or inactive are those of the source. Cut-off read from the data, not from the text of the source: active = growth inhibition above about 70%; inactive = the rest.
# Legend:
# [1] = NCI Yeast Anticancer Drug Screen. Data for the rad52 strain (AID 147);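 note: 0% = growth of vehicle-treated control cultures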; conditions: S. cerevisiae rad52 mutant growth inhibition, hits give high values
# In short: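 Measured: yeast growth inhibition. System: strain with a defined DNA damage repair alteration. Reference: vehicle-treated control cultures.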
# [2] = NCI Yeast Anticancer Drug Screen. Data for the wt1 strain (AID 149);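 note: 0% = growth of vehicle-treated wt1 cultures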; conditions: S. cerevisiae wt1 strain (SPY 50644) growth inhibition, hits give high values
# In short: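 Vehicle-normalised growth inhibition; strain wt1; compound exposure.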
# [3] = NCI Yeast Anticancer Drug Screen. Data for the rad50EPP+ strain (AID 151);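 note: 0% = growth of vehicle-treated control cultures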; conditions: S. cerevisiae rad50 mutant strain, hits give high values
# In short: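 One strain with a rad50 alteration (rad50EPP+) was compound-treated, its growth then compared to that of vehicle controls.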
# [4] = NCI Yeast Anticancer Drug Screen. Data for the mgt1 strain (AID 153); conditions: S. cerevisiae mgt1 mutant growth inhibition, hits give high values
# In short: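 After exposure of the mgt1 yeast mutant to compound, growth was measured and reported as inhibition compared with vehicle controls.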
# [5] = NCI Yeast Anticancer Drug Screen. Data for the rad50 strain (AID 155);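 note: 0% = growth of vehicle-only cultures of the same strain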; conditions: S. cerevisiae rad50 strain growth inhibition, hits give high values
# In short: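 A DNA repair-deficient yeast mutant serves as the test organism; compound-induced growth inhibition is calculated against vehicle-treated cells.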
# [6] = NCI Yeast Anticancer Drug Screen. Data for the mec2-1 strain (AID 157); conditions: S. cerevisiae mec2-1 strain, hits give high values
# In short: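 Test agents were screened against the mec2-1 yeast strain, with defined DNA repair or cell cycle alteration. Growth was scored as inhibition against vehicle-only controls.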
# [7] = NCI Yeast Anticancer Drug Screen. Data for the rad14 strain (AID 159);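 note: 0% = growth of vehicle-treated control cultures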; conditions: S. cerevisiae rad14 strain growth inhibition, hits give high values
# In short: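 Vehicle-treated cultures served as the baseline for growth inhibition of a DNA repair-mutant yeast strain exposed to each compound.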
# [8] = NCI Yeast Anticancer Drug Screen. Data for the sgs1 mgt1 strain (AID 161);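 note: 0% = growth of cultures given vehicle only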; conditions: S. cerevisiae sgs1 mgt1 strain, hits give high values
# In short: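 Genetically altered yeast, compound exposure, growth inhibition relative to vehicle.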
# [9] = NCI Yeast Anticancer Drug Screen. Data for the CLN2oe strain (AID 163);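 note: 0% = growth of vehicle-only control cultures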; conditions: S. cerevisiae CLN2oe strain, hits give high values
# In short: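 Here, growth inhibition in a cell-cycle-altered yeast strain after compound exposure was quantified against vehicle control growth.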
# [10] = NCI Yeast Anticancer Drug Screen. Data for the cln2 rad14 strain (AID 165);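 note: 0% = growth equal to vehicle treated cultures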; conditions: S. cerevisiae cln2 rad14 strain, hits give high values
# In short: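 Growth of compound-exposed yeast (cln2 rad14 genotype) measured and expressed as inhibition relative to vehicle.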
# [11] = NCI Yeast Anticancer Drug Screen. Data for the bub3 strain (AID 167); conditions: S. cerevisiae bub3 mutant strain, hits give high values
# In short: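 Inhibition values come from growth of compound-treated mutant yeast normalised to vehicle-treated controls.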
# [12] = NCI Yeast Anticancer Drug Screen. Data for the wt2 strain (AID 169);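 note: 0% = growth of vehicle-treated yeast cultures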; conditions: S. cerevisiae wt2 strain growth inhibition, hits give high values
# In short: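 Genetically defined yeast strains from a DNA-repair/cell-cycle panel were used. Compound-exposed yeast growth was measured, and the inhibition was calculated relative to vehicle treatment.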
# [13] = NCI Yeast Anticancer Drug Screen. Data for the mlh1 strain (AID 171);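 note: 0% = growth of vehicle-treated control cultures of the same strain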; conditions: S. cerevisiae mlh1 strain growth inhibition, hits give high values
# In short: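 Here the genetically defined yeast mutant is grown with each compound, and the extent to which its growth falls below that of vehicle-exposed cells is reported.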
# [14] = NCI Yeast Anticancer Drug Screen. Data for the sgs1 strain (AID 173);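 note: 0% = growth of vehicle-only control cultures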; conditions: S. cerevisiae sgs1 mutant, hits give high values
# In short: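 Relative growth inhibition, referenced to vehicle, was determined in a yeast strain with a defined alteration affecting DNA damage repair or cell cycle control after compound exposure.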
# [15] = NCI Yeast Anticancer Drug Screen. Data for the mlh1 rad18 strain (AID 175); conditions: S. cerevisiae mlh1 rad18 strain growth inhibition, hits give high values
# In short: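 In this whole-cell yeast screen, a strain with altered DNA damage repair is challenged with compound, and its growth is measured against matched vehicle-treated controls.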
# [16] = NCI Yeast Anticancer Drug Screen. Data for the rad18 strain (AID 177); conditions: S. cerevisiae rad18 mutant growth inhibition, hits give high values
# In short: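 Screen uses a yeast strain with a defined lesion in DNA damage repair; compound effect is read as loss of growth compared to untreated vehicle cultures.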
# [17] = at 5.0 µM (retest, dose inferred, filed as 0.5)
# [18] = at 50.0 µM (retest, dose inferred, filed as 5.0)
smiles,measurement,setting,value
COc1ccc(N=C2C(=O)Nc3ccc(Br)cc32)cc1,growth inhibition,[1]; at 1.2 µM,14%
same,growth inhibition,[1]; at 3.7 µM,15%
same,growth inhibition,[1]; at 11.0 µM,18%
same,growth inhibition,[1]; at 33.0 µM,23%
same,growth inhibition,[1]; at 100.0 µM,17%
same,growth inhibition,[2]; at 1.2 µM,8%
same,growth inhibition,[2]; at 3.7 µM,15%
same,growth inhibition,[2]; at 11.0 µM,9%
same,growth inhibition,[2]; at 33.0 µM,14%
same,growth inhibition,[2]; at 100.0 µM,15%
same,growth inhibition,[3]; at 1.2 µM,-9%
same,growth inhibition,[3]; at 3.7 µM,1%
same,growth inhibition,[3]; at 11.0 µM,-11%
same,growth inhibition,[3]; at 33.0 µM,6%
same,growth inhibition,[3]; at 100.0 µM,-20%
same,growth inhibition,[4]; at 1.2 µM,8%
same,growth inhibition,[4]; at 3.7 µM,-24%
same,growth inhibition,[4]; at 11.0 µM,-5%
same,growth inhibition,[4]; at 33.0 µM,2%
same,growth inhibition,[4]; at 100.0 µM,1%
same,growth inhibition,[5]; at 1.2 µM,-14%
same,growth inhibition,[5]; at 3.7 µM,-14%
same,growth inhibition,[5]; [17],50%
same,growth inhibition,[5]; at 11.0 µM,-23%
same,growth inhibition,[5]; at 33.0 µM,-11%
same,growth inhibition,[5]; [18],61%
same,growth inhibition,[5]; at 50.0 µM,13.8%
same,growth inhibition,[5]; at 100.0 µM,-5%
same,growth inhibition,[6]; at 1.2 µM,-19%
same,growth inhibition,[6]; at 3.7 µM,-13%
same,growth inhibition,[6]; [17],48%
same,growth inhibition,[6]; at 11.0 µM,-19%
same,growth inhibition,[6]; at 33.0 µM,-26%
same,growth inhibition,[6]; [18],61%
same,growth inhibition,[6]; at 50.0 µM,10.7%
same,growth inhibition,[6]; at 100.0 µM,-20%
same,growth inhibition,[7]; at 1.2 µM,-22%
same,growth inhibition,[7]; at 3.7 µM,-25%
same,growth inhibition,[7]; at 11.0 µM,-26%
same,growth inhibition,[7]; at 33.0 µM,-28%
same,growth inhibition,[7]; at 100.0 µM,-30%
same,growth inhibition,[8]; [17],-15%
same,growth inhibition,[8]; [18],23%
same,growth inhibition,[8]; at 50.0 µM,28.9%
same,growth inhibition,[9]; at 1.2 µM,-7%
same,growth inhibition,[9]; at 3.7 µM,23%
same,growth inhibition,[9]; at 11.0 µM,19%
same,growth inhibition,[9]; at 33.0 µM,23%
same,growth inhibition,[9]; at 100.0 µM,1%
same,growth inhibition,[10]; [17],54%
same,growth inhibition,[10]; [18],37%
same,growth inhibition,[10]; at 50.0 µM,-7.9%
same,growth inhibition,[11]; at 1.2 µM,-7%
same,growth inhibition,[11]; at 3.7 µM,-7%
same,growth inhibition,[11]; [17],32%
same,growth inhibition,[11]; at 11.0 µM,-2%
same,growth inhibition,[11]; at 33.0 µM,2%
same,growth inhibition,[11]; [18],85% (active)
same,growth inhibition,[11]; at 50.0 µM,82.4% (active)
same,growth inhibition,[11]; at 100.0 µM,50%
same,growth inhibition,[12]; at 1.2 µM,19%
same,growth inhibition,[12]; at 3.7 µM,1%
same,growth inhibition,[12]; at 11.0 µM,9%
same,growth inhibition,[12]; at 33.0 µM,20%
same,growth inhibition,[12]; at 100.0 µM,11%
same,growth inhibition,[13]; at 1.2 µM,6%
same,growth inhibition,[13]; at 3.7 µM,-3%
same,growth inhibition,[13]; at 11.0 µM,-19%
same,growth inhibition,[13]; at 33.0 µM,-24%
same,growth inhibition,[13]; at 100.0 µM,-18%
same,growth inhibition,[14]; at 1.2 µM,1%
same,growth inhibition,[14]; at 3.7 µM,-10%
same,growth inhibition,[14]; at 11.0 µM,-5%
same,growth inhibition,[14]; at 33.0 µM,-16%
same,growth inhibition,[14]; at 100.0 µM,-11%
same,growth inhibition,[15]; [17],47%
same,growth inhibition,[15]; [18],55%
same,growth inhibition,[15]; at 50.0 µM,27%
same,growth inhibition,[16]; at 1.2 µM,-25%
same,growth inhibition,[16]; at 3.7 µM,-36%
same,growth inhibition,[16]; at 11.0 µM,-39%
same,growth inhibition,[16]; at 33.0 µM,-30%
same,growth inhibition,[16]; at 100.0 µM,-28%
